# IL-1B inflam inh – qHTS for Inhibitors of Inflammasome Signaling: IL-1-beta AlphaLISA Primary Screen. THP-1 LPS/ATP IL-1B secretion, AlphaLISA, 16 h; active compounds read low. activity change, % at 57.5 µM. 4.7% of 360,000 active; in the data active means activity change below about -50%; inconclusive means mostly about -30% to -49%; further: on the % scale 0 is the no-effect control and ±100 the full control effect
#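 THP-1 cells pretreated 1 hr with compounds (up to 57.5 uM final), then stimulated with LPS (250 ng/mL final) plus ATP (1.25 mM final); secreted IL-1B measured by AlphaLISA after 16 hr, decreased signal indicating inhibition.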
# TDP1 cell CPT – qHTS for Inhibitors of human tyrosyl-DNA phosphodiesterase 1 (TDP1): qHTS in cells in presence of CPT; chicken DT40 Tdp1-/-;hTDP1 cells + 20 nM CPT, ATP luminescence, 48 h; Potency, µM (series often up to 46.2 µM), inactives show at the highest dose activity change, negative = growth inhibition, most hits filed as inhibitors; 12% of 420,000 active; further: potency means the concentration at half of the fitted maximal effect; on the % scale 0 is the no-effect control and ±100 the full control effect; nearly all actives have a fitted effect of over 55% in size
#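 Cell growth measured by CellTiter-Glo luminescence after a minimum 48 h, 37 C compound exposure with 20 nM CPT in Tdp1-knockout DT40 cells stably expressing hTDP1, seeded 400/well; qHTS titration format.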
# HepG2 viability – qHTS for Inhibitors of TGF-b: Cytotox Counterscreen; AID 588856, 2011; Potency, µM (series often up to 46.1 µM), for inactives: at the highest dose activity change, negative = cytotoxicity, actives largely listed as cytotoxic; HepG2 CAGA-GFP viability, ATP luminescence, 18 h; 0.76% of 410,000 active; further: potency means the concentration at half of the fitted maximal effect
#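 CellTiter-Glo luminescence gave cytotoxicity after 18 hours at 37 degrees C. The cells were HepG2 CAGA-GFP in 1% FBS DMEM, stimulated with 500 pg/mL TGF-beta after compound addition. %Activity was normalised to no-cell wells (complete cell-killing) and DMSO (no toxicity), and curves were fitted and classified.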
# TDP1 cell noCPT – qHTS for Inhibitors of human tyrosyl-DNA phosphodiesterase 1 (TDP1): qHTS in cells in absence of CPT. 15% of 420,000 active. AID 686978, 2013. Potency, µM (series often up to 46.2 µM), without a hit: top-dose activity change, negative = growth inhibition, most hits filed as inhibitors. DT40 Tdp1-/- hTDP1 cells, no CPT, ATP luminescence, 48 h; further: potency means the concentration at half of the fitted maximal effect; on the % scale 0 is the no-effect control and ±100 the full control effect; nearly all actives have a fitted effect of over 55% in size
#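 Luminescent ATP content (CellTiter-Glo) served as the growth readout. Knockout chicken DT40 cells expressing human TDP1 were exposed to compounds without camptothecin for a minimum 48 hr at 37 °C.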
# TGFb inhibitor – qHTS for Inhibitors of TGF-b | HepG2 CAGA-GFP TGF-b/SMAD3 reporter, GFP fluorescence, 18 h; TGF-beta stimulated, 500 pg/mL final | AID 588855, 2011 | 1.2% of 410,000 active | Potency, µM (highest dose often 46.1 µM), without a hit: at the top dose activity, negative = inhibition, most hits filed as inhibitors; further: potency means the concentration at half of the fitted maximal effect; on the % scale 0 is the no-effect control and ±100 the full control effect; nearly all actives have a fitted effect of over 65% in size
#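 HEPG2 CAGA-GFP, 1000 cells/well; 2 h settle, 37 C; cpd via pin tool; TGF-b 500 pg/mL final; 18 h, 37 C; GFP imaging ex488/em500-530; %Activity normalised to -TGF-b and +DMSO controls; CRC fit, curve class.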
# TDP1 inh – qHTS Assay for Inhibitors of Tyrosyl-DNA Phosphodiesterase (TDP1); Tyrosyl-DNA phosphodiesterase 1 (Homo sapiens), Q9NUW8; recombinant TDP1, AlphaScreen DNA substrate cleavage; Potency, µM (titrated, usually from 130 µM), for the others: top-dose activity change, negative = inhibition, usual class: inhibitors; 0.28% of 350,000 active; further: potency means the concentration at half of the fitted maximal effect; on the % scale 0 is the no-effect control and ±100 the full control effect; nearly all actives have a fitted effect of over 40% in size
# Target sequence (Q9NUW8 whole entry, looked up): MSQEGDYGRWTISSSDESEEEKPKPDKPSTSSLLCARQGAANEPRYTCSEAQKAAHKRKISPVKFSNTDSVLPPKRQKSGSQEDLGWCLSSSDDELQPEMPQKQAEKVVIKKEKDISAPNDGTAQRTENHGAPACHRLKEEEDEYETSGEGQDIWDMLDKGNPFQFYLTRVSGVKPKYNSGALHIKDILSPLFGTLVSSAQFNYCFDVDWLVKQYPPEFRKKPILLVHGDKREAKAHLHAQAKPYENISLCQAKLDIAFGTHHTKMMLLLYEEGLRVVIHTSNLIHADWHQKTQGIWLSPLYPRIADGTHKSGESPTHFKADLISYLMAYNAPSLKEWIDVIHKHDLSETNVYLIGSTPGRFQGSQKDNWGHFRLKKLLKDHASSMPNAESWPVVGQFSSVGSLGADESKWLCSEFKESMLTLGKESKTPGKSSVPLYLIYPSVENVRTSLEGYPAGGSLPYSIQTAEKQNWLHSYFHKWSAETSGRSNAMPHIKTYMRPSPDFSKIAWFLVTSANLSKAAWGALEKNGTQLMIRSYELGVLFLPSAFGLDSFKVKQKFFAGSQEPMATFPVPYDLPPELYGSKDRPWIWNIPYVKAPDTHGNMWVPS
#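 Recombinant E. coli-expressed Tdp1 (1 nM) preincubated with compound 15 min at RT, then 5'-biotin/3'-phosphotyrosine-FITC DNA substrate (15 nM) added for 5 min. AlphaScreen beads (10 ug/ml) added, 10 min RT; tyrosine-FITC cleavage read as signal loss.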
# Active calls of the source: *; i = inactive; ? = inconclusive; · = not tested or not shown; [ ] = dose if it differs, or a comment. This is a sample that favours compounds with a hit; in the whole collection about 18% have one here. Unless noted, the call rests on the fitted dose curve; in most records, active means well fitted curve in the direction sought with a large enough effect; inconclusive means small, poorly fitted or top-dose-only effect, or another doubt; inactive means no such curve, though single readings can be large; an effect the other way counts as inactive or inconclusive.
SMILES,IL-1B inflam inh,TDP1 cell CPT,HepG2 viability,TDP1 cell noCPT,TGFb inhibitor,TDP1 inh
CSc1ccccc1OCc1cc(C(=O)NCCC2=CCCCC2)no1,18,-19%,5%,-29%,5%,3%
CCOC(=O)c1sc(N2C(=O)c3oc4ccc(F)cc4c(=O)c3C2c2ccc(C)cc2)nc1C (configuration not stated),·,4%,8%,-5%,6%,·
COC(=O)CN1C(=O)CSc2ccc(S(=O)(=O)Nc3ccc(C(C)=O)cc3)cc21,·,-15%,-20%,-2%,-20%,7%
O=C(Nc1cccc(F)c1)C1CCCN(S(=O)(=O)c2ccccc2)C1 (configuration not stated),2,18µM*,-23%,?,-16%,0%
c1cnc2ccc(C(c3nnnn3C3CCCC3)N3CCN(c4nc5ccccc5s4)CC3)cc2c1 (configuration not stated),-53*,?,7%,?,0%,4%
COc1ccc(C2=C(Nc3ccc(F)cc3)c3ccccc3C2=O)cc1,-20,?,16%,?,0%,9%
CCOc1ccc(NC(=O)Cn2cc(C(=O)c3ccco3)c3ccccc32)cc1,29,-28%,-20%,?,?,1%
CC(=O)Oc1ccc(OC(C)=O)c2c1CC(C)=C(C)C2,-27,13µM*,-1%,13µM*,2%,·
COc1ccc(-c2nc(N3CCN(S(=O)(=O)c4ccc(C)cc4)CC3)c3ccccc3n2)cc1,·,·,-21%,·,-8%,3%
N#Cc1ccc(-c2csc(NC(=O)c3cc(-c4cccs4)nc4ccccc34)n2)cc1,?,?,-2%,?,-1%,·
O=C(Nc1cccc(Cl)c1)Nc1ccccc1-n1ccnc1,8,14%,11%,0%,-8%,·
O=C(O)CSCc1cnn(-c2ccccc2)c1-n1cccc1,8,-3%,-20%,0%,-2%,6%
C[C@H]1COC[C@@H](C/C=C/c2ccccc2)N1c1ccccc1,45,?,-3%,?,11%,·
COC(=O)C(C)N1C(=O)S/C(=C\c2cc(C)n(-c3ccccn3)c2C)C1=O (configuration not stated),5,13µM*,-23%,?,-13%,6%
CC(O)(c1cccc(F)c1)c1nc(-c2cccc(C(F)(F)F)c2)cs1 (configuration not stated),-19,29µM*,16µM*,?,?,·
CN(Cc1ccc(Cl)c(Cl)c1)C(C(=O)NCc1ccccc1)c1ccc(C(F)(F)F)cc1 (configuration not stated),-13,?,·,?,·,·
Oc1cccc(C(Nc2ccccn2)c2ccc3cccnc3c2O)c1Cl (configuration not stated),·,0.65µM*,-49%,3.3µM*,?,12%
O=C1NC(C2CC3C=CC2C3)Nc2ccccc21 (configuration not stated),28,-10%,4%,?,3%,·
CC(C)Cn1nc(NC(=O)c2cccc(Cl)c2)c2cc3ccccc3nc21,·,15µM*,13%,8.2µM*,34%,-1%
COc1c(O)cc2c(c1O)[C@@H]1O[C@H](CO)[C@@H](O)[C@H](O)C1OC2=O (some centres not stated),11,-6%,-5%,-4%,-6%,·
COc1ccc2nc3sc(C(=O)NCCc4ccc(Cl)cc4)cc3cc2c1,·,9%,-42%,-13%,2%,-2%[12.3 µM]
COCC(=O)N[C@H]1C=C[C@@H](CC(=O)OC)O[C@@H]1CO,20,-2%,·,0%,·,·
CN[C@@H]1CCc2[nH]c3ccc(C(N)=O)cc3c2C1,·,1%,·,2%,·,·
CCOC(=O)c1c(C)oc2nc(C)nc(N3CCN(c4ccc(C(C)=O)cc4)CC3)c12,·,5.8µM*,-20%,2.9µM*,-2%,6%
COc1cc(/C=N/NC(=O)c2cc(-c3cccs3)nc3ccccc23)ccc1O,38,9.2µM*,-26%,9.2µM*,?,4%
SMILES,IL-1B inflam inh,TDP1 cell CPT,HepG2 viability,TDP1 cell noCPT,TGFb inhibitor,TDP1 inh
CC(Sc1nnc(-c2ccccc2F)n1C)C(=O)NC1CCCCC1 (configuration not stated),-8,-5%,-11%,3%,-4%,1%
O=C(COC(=O)CCC(=O)Nc1nccs1)NCc1ccco1,-29,8%,5%,-1%,1%,3%
CCCCNC(=O)C1C(c2ccc(C(F)(F)F)cc2)=Nc2ccccc2N1C(=O)c1cccc(C(F)(F)F)c1 (configuration not stated),0,?,·,?,·,·
COc1ccc(OCC(=O)N(Cc2cccs2)c2ccc(OC)cc2)cc1,·,16µM*,-10%,23µM*,-28%,5%
Cc1[nH]c2ccccc2c1/C=N/NC(=O)CNC(=O)Cc1ccccc1,11,-11%,-10%,7%,0%,5%
Cc1cc(OCC#N)nc(N)n1,16,-12%,14%,?,-8%,0%
CCn1c2ccccc2c2cc(N)ccc21,-12,26µM*,1%,?,7%,10%
CCCN1CCN(c2nnc(-n3cccc3C(=O)Nc3cc(Cl)ccc3C)s2)CC1,·,?,-24%,?,-22%,8%
O=C(O)COc1ccc(/C=C/C(=O)c2ccc3ccccc3c2)cc1,-99*,15%,-28%,0%,-28%,5%[0.0935 µM]
CC(=O)Nc1cccc(-c2cc(NC(C)=O)c3ncc(-c4cccc(C(F)(F)F)c4)n3c2)c1,-3,26µM*,-39%,23µM*,?,·
CCCCCOc1ccc(C(=O)C(c2ccccc2)N2CCOCC2)cc1 (configuration not stated),?,21µM*,-58%,?,-4%,7%[56.1 µM]
Cc1ccc(CN(C(=O)Nc2cccc(Cl)c2)c2ccccn2)cc1,·,?,-30%,16µM*,?,·
CC(=O)c1cccc(NS(=O)(=O)c2cc(-c3cnc(C4CC4)o3)ccc2C)c1,40,5.8µM*,-20%,5.2µM*,-12%,6%
COC(=O)c1cc2oc(C)cc2n1CC(=O)N(C)c1ccccc1,16,0%,5%,-17%,19%,7%
Cc1ccc(CN(Cc2ccco2)C(=O)c2cccc(C)c2)cc1,·,15µM*,-16%,16µM*,-7%,2%

# High-throughput results (PubChem)
